Shown are actives, neighbours in structure and some others; about 7.5% of the full set was active somewhere.
Rab9 prom act – qHTS Assay for Rab9 Promoter Activators; Potency, µM (top dose mostly 9.22 µM), without a hit: at the highest dose activation, negative = inhibition, usual class: activators; hit rate 2.8% among 320,000; AID 485297, 2010; Huh7 Rab9 promoter-luciferase reporter, luminescence, 24 h; further: % of control where 0% means no effect; nearly all actives have a fitted effect of over 60% in size
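Cell-based reporter: Huh7 stable for Rab9 promoter-driven luciferase, plated in reduced-serum medium with 10% FBS at 1500 cells/well, compound-treated 24 h at 37 °C, luminescence read after 10 min reagent.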
SMN2 splice enh – qHTS Assay for Enhancers of SMN2 Splice Variant Expression. hit rate 2.8% among 210,000. HEK293 SMN2-luciferase splicing reporter, luminescence, 30-36 h. Potency, µM (doses to about 46.1 µM), inactives show at the highest dose activity change, positive = activation, hits mostly activators; further: % of control where 0% means no effect; nearly all actives have a fitted effect of over 55% in size
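HEK293 cells carry an SMN2 minigene-luciferase reporter in which exon 7 inclusion puts luciferase in frame. Cells were seeded at 2000 cells/well, attached for 10-12 hours, then exposed to compounds for 30-36 hours at 37C before ONE-Glo luminescence.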
FLuc counter – qHTS profiling assay for firefly luciferase inhibitor/activator using purifed enzyme and Km concentrations of substrates (counterscreen for miR-21 project); Luciferin 4-monooxygenase (Photinus pyralis), P08659; purified FLuc, Km substrates, luminescence inhibition; Potency, µM (top dose mostly 57.5 µM), inactives show top-dose activity change, negative = inhibition, actives largely listed as inhibitors; hit rate 6.9% among 360,000; AID 588342, 2011;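 further: plate controls were vehicle for no effect and reference inhibitor for full effect; nearly all actives have a fitted effect of over 55% in size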
Target sequence (P08659 whole entry, looked up): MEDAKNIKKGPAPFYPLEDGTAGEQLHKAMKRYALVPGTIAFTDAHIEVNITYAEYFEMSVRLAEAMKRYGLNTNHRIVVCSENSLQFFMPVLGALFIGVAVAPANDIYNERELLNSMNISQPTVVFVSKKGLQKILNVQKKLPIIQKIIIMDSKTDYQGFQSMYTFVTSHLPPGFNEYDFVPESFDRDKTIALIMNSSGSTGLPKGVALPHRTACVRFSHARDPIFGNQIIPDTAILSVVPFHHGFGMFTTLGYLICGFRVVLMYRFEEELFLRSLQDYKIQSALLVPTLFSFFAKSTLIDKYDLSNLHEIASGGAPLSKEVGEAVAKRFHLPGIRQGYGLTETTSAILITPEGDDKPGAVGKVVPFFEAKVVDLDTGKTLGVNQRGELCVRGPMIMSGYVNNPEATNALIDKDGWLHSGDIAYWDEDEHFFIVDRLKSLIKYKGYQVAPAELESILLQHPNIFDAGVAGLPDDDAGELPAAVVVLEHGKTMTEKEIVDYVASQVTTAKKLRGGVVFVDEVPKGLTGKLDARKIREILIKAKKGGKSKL
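Purified P. pyralis luciferase (10nM final) with 10uM D-luciferin and 10uM ATP (Km levels) in 50mM Tris acetate pH 7.5, 10mM Mg acetate, 0.01% Tween-20, 0.05% BSA; qHTS 6-point titration, ~60 µM downward; luminescence read.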
NPC1 promoter act – qHTS Assay for NPC1 Promoter Activators; Huh7 NPC1 promoter luciferase reporter, 24 h; Potency, µM (titrated, usually from 9.22 µM), without a hit: top-dose activation, usual class: activators; hit rate 2.4% among 320,000; further: % of control where 0% means no effect; nearly all actives have a fitted effect of over 60% in size
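In 1536-well qHTS, Huh7 cells harboring an NPC1 promoter–luciferase construct received compound for 24 h; activation was quantified by luminescence following luciferase reagent addition.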
Luc counter – Counterscreen for Luciferase (Kinase-Glo TM) Inhibition | Luciferin 4-monooxygenase (Photuris pensylvanica), Q27757 | Kinase-Glo luciferase, ATP luminescence, 8 min | Potency, µM (top dose mostly 38.3 µM), for inactives: top-dose activity change, negative = inhibition, actives largely listed as inhibitors | hit rate 0.28% among 200,000; further: on the % scale 0 is the no-effect control and ±100 the full control effect; nearly all actives have a fitted effect of over 60% in size
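Compounds were added to a substrate mix at pH 7.2 (50 mM imidazole, 10 uM ATP, within the enzyme's linear range), followed by Kinase-Glo detection reagent; luminescence was measured after 8 minutes at ambient temperature.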
ELG1 genotox – qHTS screen for small molecules that induce genotoxicity in human embryonic kidney (HEK293T) cells expressing luciferase-tagged ELG1; HEK293T ELG1-luciferase reporter, luminescence, 16 h; Potency, µM (highest dose often 46 µM), for inactives: at the highest dose activity change, positive = activation, usual class: activators; AID 504466, 2011; hit rate 1.3% among 330,000; further: % of control where 0% means no effect; nearly all actives have a fitted effect of over 60% in size
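Step 1: seed 2,000 HEK293T ELG1-luciferase cells per well. Step 2: add compound or DMSO, incubate 16 hr at 37 °C. Step 3: ONE-Glo, 30 min at room temperature, read luminescence.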
Numbers without * were called inactive; ? = inconclusive; / = not tested or not shown; [ ] = another dose, or the depositor's remark. The call rests on the fitted dose curve; in most records, active means well fitted curve in the direction sought with a large enough effect; inconclusive means small, poorly fitted or top-dose-only effect, or another doubt; inactive means no such curve, though single readings can be large; an effect the other way counts as inactive or inconclusive. Potency means the concentration at half of the fitted maximal effect.

SMILES	Rab9 prom act	SMN2 splice enh	FLuc counter	NPC1 promoter act	Luc counter	ELG1 genotox
CCOC(=O)c1sc(NC(=O)c2ccc3ncsc3c2)nc1C	-37%	2.8µM*	0.95µM*	-33%	0%	2.3µM*
Cc1ccc(C(=O)N=c2sccn2C)cc1C	-1%	/	-1%	-2%	/	10%
C=CCOc1ccccc1/C=N/NC(=O)c1ccc(Cl)cc1Cl	?	2%	15µM*	?	-3%	1%
COc1ccc(NC(=O)Nc2cccc(OC)c2)cc1	/	/	/	/	-10%	/
O=C(Nc1ccc(Cl)cc1)C1=Cc2cc(Cl)ccc2OC1	0%	27%	-4%[2.3 µM]	2%	0%	-5%
O=Cc1ccc(-c2nc3ccccc3s2)o1	?	11µM*	11µM*	27%	?	?
Cc1ccc(OCCn2c(=S)[nH]c3c(N)ncnc32)cc1	2%	-8%	?	0%	2%	4%
CC(=O)c1cccc(NC(=S)NC(=O)c2cncc(Br)c2)c1	?	/	?	2.5µM*	/	10%
O=C(O)C(Cc1ccccc1)N1C(=O)/C(=C/C=C/c2ccco2)SC1=S (stereo not drawn)	-1%	/	?	1%	/	1%
COC(=O)c1ccccc1NS(=O)(=O)c1c(C)noc1C	4%	/	1%	2%	/	-1%
NS(=O)(=O)c1ccc(NC(=O)/C=C/c2ccccc2[N+](=O)[O-])cc1	0%	-9%	4%	1%	-3%	-2%
N=C1/C(=C\c2ccc(SCc3ccccc3)o2)C(=O)N=C2SC=NN12	-4%	8%	13µM*	-6%	3%	3%
Cc1[nH]n(-c2ccccc2)c(=O)c1/C=N/NC(=O)c1cccc(F)c1	-39%	/	9.5µM*	-32%	/	?
CCOC(=O)N1CCN(Cc2nc3cc([N+](=O)[O-])ccc3n2C(C)C)CC1	/	/	1%	/	/	/
COc1cccc(N/C=C/C(=O)c2ccc(Cl)cc2)c1	0.5µM*	4.5µM*	0.54µM*	0.5µM*	-27%	1.2µM*
COc1ccc(CCNC(=O)c2cc(-c3ccccc3)on2)cc1OC	13%	-11%	0%	1%	4%	5%
CC(=O)Nc1ccc(NC(=O)COC(=O)c2c3c(nc4ccccc24)CCN(Cc2ccccc2)C3)cc1	6%	/	8.5µM*	7%	/	-3%
O=C(NCCCNC(=O)c1cccs1)c1cccs1	3%	0%	1%	8%	4%	3%
COc1cccc(N2CC(O)=C(c3nc4ccccc4s3)C2=N)c1	-1%	?	21µM*	-5%	-3%	?
COc1ccc(-c2noc(CN(C)C(=O)c3ccoc3C)n2)cc1	11%	/	-13%	11%	/	-2%
COc1ccc(NC(=O)c2ccccn2)cc1	?	1.6µM*	2.7µM*	0.5µM*	13µM*	?
O=C(CSc1nc(C(F)(F)F)cc(=O)[nH]1)Nc1cccc2ccccc12	-1%	/	0%	-7%	/	-9%
COc1ccc2cc(C(N)=O)/c(=N\NC(=O)c3ccccc3)oc2c1	0.71µM*	/	11µM*	0.89µM*	/	?
CC(=O)Nc1ccc(NC(=O)CSc2nnc(NC(=O)c3cccc(F)c3)s2)cc1	3.2µM*	/	0.67µM*	?	/	?
CCOCCc1nn2c(=O)cc(COC(=O)c3ccccc3Br)nc2s1	/	/	-6%	/	/	/
Fc1ccc2nc(N3CCOCC3)sc2c1	?	?	?	?	-18%	?
